Rows were chosen to be rich in hits. Some 6.2% of all compounds tested hit in one or more screens of this group.
AI-2 QS modul: Vibrio harveyi AI-2 quorum sensing modulation; Vibrio harveyi JMH597 AI-2 luminescence/OD600 ratio, 9 h; active compounds read low; strain lacks LuxN and CqsS sensors; 0 = neutral-control median; 300,000 compounds, 0.4% hits; activity change, % at 7.5 µM; in the data active means activity change below about -75%, passing the limit was not always enough;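 further: luminescence divided by OD600 gain over 9 h not by final OD600 alone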
AHR activator: human AHR activation; AHR-responsive luciferase reporter cells, luminescence; P35869; activation, % at 5 µM; 320,000 compounds, 2.5% hits; AID 2796; in the data active means activation above about 47%
Target sequence (P35869 whole entry, looked up): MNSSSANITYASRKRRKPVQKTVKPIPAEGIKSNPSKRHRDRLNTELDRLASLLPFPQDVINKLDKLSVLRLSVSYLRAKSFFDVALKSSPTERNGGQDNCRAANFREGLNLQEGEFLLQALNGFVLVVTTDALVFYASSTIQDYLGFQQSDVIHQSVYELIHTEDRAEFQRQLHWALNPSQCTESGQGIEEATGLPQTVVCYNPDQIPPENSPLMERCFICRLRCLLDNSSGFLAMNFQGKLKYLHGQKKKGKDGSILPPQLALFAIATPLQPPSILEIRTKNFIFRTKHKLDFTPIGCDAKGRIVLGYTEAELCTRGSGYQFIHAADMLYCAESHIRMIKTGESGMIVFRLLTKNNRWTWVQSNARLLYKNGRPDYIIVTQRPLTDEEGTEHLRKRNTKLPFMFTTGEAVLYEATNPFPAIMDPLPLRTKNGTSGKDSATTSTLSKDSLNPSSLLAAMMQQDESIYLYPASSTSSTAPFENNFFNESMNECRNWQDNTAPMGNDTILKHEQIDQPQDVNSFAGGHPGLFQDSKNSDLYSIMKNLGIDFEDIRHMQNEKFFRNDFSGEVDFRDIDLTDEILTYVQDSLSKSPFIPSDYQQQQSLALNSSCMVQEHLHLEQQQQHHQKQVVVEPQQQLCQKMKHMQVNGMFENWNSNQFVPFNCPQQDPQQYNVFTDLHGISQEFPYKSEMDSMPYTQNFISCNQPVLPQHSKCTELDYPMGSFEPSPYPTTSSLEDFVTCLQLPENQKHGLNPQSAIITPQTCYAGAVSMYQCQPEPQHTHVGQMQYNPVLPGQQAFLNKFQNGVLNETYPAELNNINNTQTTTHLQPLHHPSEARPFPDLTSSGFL
GRIN3A LBD mod: NR3A (human) ligand-binding domain modulation. Tm shift relative to glycine control, % at 25 µM. AID 1259313. 340,000 compounds, 2.5% hits. NR3A LBD differential scanning fluorimetry, Tm shift; 0% = protein alone, 100% = glycine-bound protein;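 active means melting temperature shift of at least 10% of the positive control shift, at one fixed dose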
H9c2 protect: myocardial damage modulation in H9c2 cells. 360,000 compounds, 0.63% hits. AID 588492. protection from H2O2 cell death, % at 20 µM. H9c2 cardiomyocytes, H2O2 injury protection, ATPLite, 2 h;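 active means compounds giving at least 50% protection of heart cells from peroxide-induced death in the single-dose screen, raw or plate-pattern-corrected value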
NTR1 ag: activates human neurotensin receptor 1; 330,000 compounds, 0.17% hits; activation, % at 20 µM; P30989; NTR1-U2OS beta-arrestin-GFP spot imaging, agonist mode;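 active means activation at or above 40% of the spot to cytoplasm intensity ratio, with at least 20 cells analyzed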
Mot1-301 SUMO: SUMOylation pathway inhibition by Mot1-301 growth rescue; S. cerevisiae Mot1-301 growth rescue, ATP luminescence, 38.5C; percent above DMSO median, 100 means doubled; growth rescue, % at 18.8 µM; 320,000 compounds, 1% hits;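 active means every valid replicate shows activation above 250% relative to neutral control wells; inactive means the rest, any valid replicate at or below 250%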
Mot1 SUMO dose: SUMO pathway inhibitors in yeast Mot1-301 growth | shares compounds with Mot1-301 SUMO | 2,300 tested, under 10 active | AID 493004 | S. cerevisiae Mot1-301 galactose growth, ATP luminescence, 24 h; -100 = growth of slx-deleted rescue strain | growth activity, percent, % at 42 µM;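 active means Signal drops as the depositor expects, and the fitted half-maximal dose is no more than ten times the top valid tested dose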;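 further: more negative values mean stronger growth rescue toward the control strain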
Hits are given with their value; 0 = inactive; - = not tested or not shown; + = active, no number.

SMILES | AI-2 QS modul | AHR activator | GRIN3A LBD mod | H9c2 protect | NTR1 ag | Mot1-301 SUMO | Mot1 SUMO dose
CCC(=O)N1CCc2cc(S(=O)(=O)CCC(=O)Nc3cccc(C)n3)ccc21 | 0 | 0 | 0 | 0 | 0 | + | 0
NC(=O)NC(=O)COC(=O)/C=C/c1cccs1 | 0 | 0 | 0 | 0 | 0 | 405 | 0
Cc1c(-c2ccccc2)c(=O)oc2cc(O)ccc12 | 0 | 0 | 0 | 0 | 0 | 0 | -
CS(=O)(=O)N(CC(=O)N1CCCC1)c1cccc(Cl)c1Cl | 0 | 0 | 0 | 0 | 0 | 530.4 | 0
O=C(Nc1ccc(NC(=O)c2ccc(Cl)cc2Cl)cc1)c1cccs1 | 0 | 0 | 0 | 0 | 0 | 0 | -
Cc1cc(=O)[nH]c(SCC(=O)Nc2cccc(S(=O)(=O)N3CCOCC3)c2)n1 | - | 0 | 0 | 0 | 0 | 0 | -
O=C(Cc1cccs1)NCCS(=O)(=O)N1CCN(c2ccccc2F)CC1 | 0 | 0 | 0 | 0 | 0 | 0 | -
CCOc1ccc2nc(CN3CCN(Cc4ccccc4OCC)C(CCO)C3)ccc2c1 (stereo not given) | 0 | 0 | 0 | 0 | 0 | 510.7 | 0
O=C(NCCCNC(=O)c1cccnc1)c1ccc(Cl)cc1 | 0 | 0 | 0 | 0 | 0 | 0 | -
CSc1ccccc1-c1nc(-c2ccncc2)no1 | 0 | 0 | 0 | 0 | 0 | 718 | 0
CC(NC(=O)Cc1ccsc1)c1ccc(Cl)cc1Cl (stereo not given) | 0 | 0 | 0 | 0 | 0 | 0 | -
C=CCn1c(O)c(C2=c3ccccc3=NC2=O)sc1=Nc1ccc(O)cc1 | 0 | 0 | 0 | 0 | 0 | 0 | -
Cn1c(-c2sc3cc(C(F)(F)F)cnc3c2-c2cccs2)n[nH]c1=S | 0 | 0 | 0 | 0 | 0 | + | 0
CC1CC(C)(C)N2C(=O)C3(Nc4ccccc4S3)c3cccc1c32 (stereo not given) | 0 | 0 | 0 | 0 | 0 | 723 | 0
Cc1cc(NC(=O)COc2ccccc2C)no1 | 0 | 0 | 0 | 0 | 0 | 0 | -
CNc1nc(Nc2ccc(C(=O)OC)cc2)c2sccc2n1 | - | - | - | 0 | - | - | -
COc1cccc(-c2ocnc2C(=O)Nc2ccc3c(c2)CCC3)c1 | 0 | 0 | 0 | 0 | 0 | 430 | 0
CCOCCCNC(=O)C(c1ccc(OC)cc1)N(Cc1ccc2c(c1)OCO2)C(=O)CNC(C)=O (stereo not given) | 0 | 0 | 0 | 0 | 0 | 442 | 0
CC[C@]12c3[nH]c4ccc(OC)cc4c3CCN1C(=O)C(CC(=O)NCc1ccc(OC)c(OC)c1)C[C@@H]2C(=O)N1CCN(C(=O)C2CC2)CC1 (stereo not given in full) | - | - | 0 | 0 | 0 | - | -
O=C(CCc1ccccc1)N=C1SC2CS(=O)(=O)CC2N1Cc1ccccc1 (stereo not given) | 0 | 0 | 0 | 0 | 0 | 0 | -
O=[N+]([O-])c1c(NCCCO)cc(Sc2nc3ccccc3s2)c2nonc12 | 0 | 0 | 0 | 0 | 0 | 782 | 0
Nc1nnc(COc2ccc(Br)cc2Br)s1 | 0 | 0 | 0 | 0 | 0 | + | 0
O=C(NCCCn1ccnc1)c1ccc(Cl)cc1 | 0 | 0 | 0 | 0 | 0 | 574.2 | 0
CCc1ccc2c(c1)C(c1ccc([N+](=O)[O-])cc1)=NNC(c1ccc(C)cc1)=N2 | 0 | 0 | 0 | 0 | 0 | 407 | 0
CC12CC3(C)CC(C)(C1)CC(C(=O)NC(=S)N1CCCC1)(C2)C3 | 0 | 0 | 0 | 0 | 0 | 766 | 0
SMILES | AI-2 QS modul | AHR activator | GRIN3A LBD mod | H9c2 protect | NTR1 ag | Mot1-301 SUMO | Mot1 SUMO dose
COc1ccc(CC(=O)NCCN2CCOCC2)cc1 | 0 | 0 | 0 | 0 | 0 | 395 | 0
CCN(CC)c1nc(Nc2ccc(Cl)cc2)nc(OCC#N)n1 | 0 | 0 | 0 | 0 | 0 | 735 | 0
Cc1ccc(-n2c(SCC(=O)N(C)C3CCS(=O)(=O)C3)nc3ccccc3c2=O)cc1 (stereo not given) | 0 | 0 | 0 | 0 | 0 | 499 | 0
Cc1cc(NC(=O)Nc2ccccc2)n(C(C)(C)C)n1 | 0 | 0 | 0 | 0 | 0 | 0 | -
CCN(CC)C(=O)CSc1nc(-c2cccs2)cc(-c2cccs2)c1C#N | 0 | 0 | 0 | 0 | 0 | 0 | -
c1ccc(-c2nc(N3CCOCC3)c3ccccc3n2)nc1 | 0 | 0 | 0 | 0 | 0 | 480.5 | 0
N#Cc1c(NC(=O)c2ccc([N+](=O)[O-])o2)sc2c1CCC2 | 0 | 0 | 0 | 0 | 0 | 466.4 | 0
CC(C)C(OC(=O)c1nsc(Cl)c1Cl)C(=O)NCC1CCCO1 (stereo not given) | 0 | 0 | 0 | 0 | 0 | 0 | -
Cc1ccc(C(=O)/C=C/Nc2ccccc2C(N)=O)cc1 | 0 | 0 | 0 | 0 | 0 | 481 | 0
CCN(CC(=O)N1CCCCCC1)S(=O)(=O)c1ccc(Cl)cc1 | 0 | 0 | 0 | 0 | 0 | + | 0
Cc1ccc(N(CC(=O)NC2CCCC2)C(=O)CCC(=O)Nc2ccccn2)cc1C | - | 0 | 0 | 0 | 0 | 439 | 0
COCC(=O)OCC(=O)N1N=C(c2ccc(Cl)cc2)CC1c1ccco1 (stereo not given) | 0 | 0 | 0 | 0 | 0 | 0 | -
O=C(NCCCN1CCN(c2ccccc2F)CC1)Nc1ccccc1[N+](=O)[O-] | 0 | 0 | 0 | 0 | 0 | 447 | 0
CC1C(=O)CC(c2ccccc2)N(C)C1c1ccccc1 (stereo not given) | 0 | 0 | 0 | 0 | 0 | 536.6 | 0
COc1ccc(OC)c(CNC(=O)C(C)n2nc(C)c3c(C)n(-c4ccccc4)nc3c2=O)c1 (stereo not given) | 0 | 0 | 0 | 0 | 0 | 0 | -
Cc1c(NC(=O)c2cccnc2Cl)c(=O)n(-c2ccccc2)n1C | 0 | 0 | 0 | 0 | 0 | 0 | -
C[C@@H]1CN([C@H](C)CO)C(=O)c2cc(-c3ccc(C(=O)N(C)C)cc3)cnc2O[C@@H]1CN(C)C(=O)c1cccnc1 | - | - | - | 0 | - | - | -
O=C(Nc1ccc(F)cc1)c1cccnn1 | 0 | 51 | 0 | 0 | 0 | 397 | 0
CC1=C(C(=O)N2CCCCCC2)CC(CC(=O)NCCCCc2ccccc2)C(=O)N1Cc1ccccc1 (stereo not given) | - | - | - | 0 | - | - | -
COc1ccc(-n2nc(C(=O)NCC(=O)N3CCCC3)c3ccccc3c2=O)c(OC)c1 | 0 | 0 | 0 | 0 | 0 | + | 0
O=C(CCSc1ccccc1)Nc1ncccn1 | 0 | 0 | 0 | 0 | 0 | 731 | 0
Cc1ccc(S(=O)(=O)NCc2ccc(C(=O)NC3CCCCC3)cc2)cc1 | 0 | 0 | 0 | 0 | 0 | 0 | -
Cc1nc(CSc2nnc3scc(-c4ccccc4)n23)cs1 | 0 | 0 | 0 | 0 | 0 | + | 0
O=C1NCCCC1C(=O)N/N=C/c1ccc(Cl)cc1 (stereo not given) | 0 | 0 | 0 | 0 | 0 | 0 | -
CC1=C(C(=O)N(C(C)C)C(C)C)CC(CC(=O)NC2CCCC2)C(=O)N1Cc1ccc(F)cc1 (stereo not given) | - | - | - | 0 | - | - | -
COc1ccc(N2CCN(C(=O)c3ccc(COc4ccc([N+](=O)[O-])cc4)o3)CC2)cc1 | 0 | - | 0 | 0 | 0 | - | -
